From the supplement of paper PMC12067926

system: Community 10; assay: relative growth (AUC of 72 h growth curve relative to DMSO control, dAUC) (ratio); higher = more growth (less inhibition), active = hit call of the paper; conditions: 20 µM
Method: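 Environmental bacterial isolates (Iceland stream sediment and Silwood Park soil) and whole stream-sediment communities were grown in LB from a 1:100 dilution with each pesticide at 20 µM (1% DMSO). A600 was read hourly for 72 h and the area under a spline-fitted growth curve (AUC) was computed. dAUC is the mean AUC of 3 biological replicates divided by the mean AUC of the DMSO controls. Significance was tested by Dunnett's test against the DMSO control.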

Row | SMILES | relative growth
1 | CC1(C(=O)Nc2ccc(O)c(Cl)c2Cl)CCCCC1 | 0.827 (inactive)
2 | Fc1ccc(Oc2ccnc3cc(Cl)cc(Cl)c23)cc1 | 0.887 (inactive)
3 | CNC(=O)CSP(=S)(OC)OC | 0.887 (inactive)
4 | CCCN(CCOc1c(Cl)cc(Cl)cc1Cl)C(=O)n1ccnc1 | 0.868 (inactive)
5 | COc1cc(OC)nc(NC(=O)NS(=O)(=O)c2ncccc2C(=O)N(C)C)n1 | 1.11 (inactive)
6 | CC(Oc1ccc(Oc2ncc(C(F)(F)F)cc2Cl)cc1)C(=O)O (stereo not given) | 0.793 (inactive)
7 | CCC(=O)Nc1ccc(Cl)c(Cl)c1 | 0.919 (inactive)
8 | CCC(CC)Nc1c([N+](=O)[O-])cc(C)c(C)c1[N+](=O)[O-] | 0.687 (inactive)
9 | Cc1cccc2sc3nncn3c12 | 0.867 (inactive)
10 | CC(C)N(C(=O)COc1nnc(C(F)(F)F)s1)c1ccc(F)cc1 | 0.763 (inactive)
11 | Fc1ccc([C@]2(Cn3cncn3)O[C@H]2c2ccccc2Cl)cc1 (racemic) | 0.962 (inactive)
12 | COc1cccc(C(=O)NN(C(=O)c2cc(C)cc(C)c2)C(C)(C)C)c1C | 0.786 (inactive)
13 | CN(C)C(CSS(=O)(=O)O)CSS(=O)(=O)O | 0.835 (inactive)
14 | CC(C)(C)c1ccc(CSc2cnn(C(C)(C)C)c(=O)c2Cl)cc1 | 0.941 (inactive)
15 | Cc1cc(C2CC2)nc(Nc2ccccc2)n1 | 0.995 (inactive)
16 | CS(=O)(=O)c1cc(C(F)(F)F)ccc1C(=O)c1cnoc1C1CC1 | 1.13 (inactive)
17 | O=[N+]([O-])c1cc(C(F)(F)F)c(Cl)c([N+](=O)[O-])c1Nc1ncc(C(F)(F)F)cc1Cl | 0.534 (active)
18 | CCCCOC(=O)[C@H](C)Oc1ccc(Oc2ccc(C#N)cc2F)cc1 | 0.88 (inactive)
19 | CCOCn1c(-c2ccc(Cl)cc2)c(C#N)c(Br)c1C(F)(F)F | 0.934 (inactive)
20 | CC(C)(C)[C@@H](O)[C@H](Oc1ccc(Cl)cc1)n1cncn1 | 1.07 (inactive)

Row | SMILES | relative growth
21 | CC1(C)CON(Cc2ccccc2Cl)C1=O | 0.791 (inactive)
22 | CCC(C)(C)C(=O)OC1=C(c2ccc(Cl)cc2Cl)C(=O)OC12CCCCC2 | 0.839 (inactive)
23 | CC1(C)C(C=C(Cl)Cl)C1C(=O)OC(C#N)c1cccc(Oc2ccccc2)c1 (stereo not given) | 1.21 (inactive)
24 | COc1ccc(-c2ccccc2)cc1NNC(=O)OC(C)C | 0.782 (inactive)
25 | COP(=O)(OC)OC=C(Cl)Cl | 1.04 (inactive)
26 | ClC1C(Cl)C(Cl)C(Cl)C(Cl)C1Cl (stereo not given) | 0.844 (inactive)
27 | COP(=S)(OC)SCN1C(=O)c2ccccc2C1=O | 1 (inactive)
28 | O=C(Nc1ccc(F)cc1F)c1cccnc1Oc1cccc(C(F)(F)F)c1 | 0.942 (inactive)
29 | N#CC(CCc1ccc(Cl)cc1)(Cn1cncn1)c1ccccc1 (stereo not given) | 1.09 (inactive)
30 | O=C1C2CC=CCC2C(=O)N1SC(Cl)(Cl)Cl (stereo not given) | 0.58 (inactive)
31 | COc1ccc(C(=CC(=O)N2CCOCC2)c2ccc(Cl)cc2)cc1OC (mixture of isomers) | 0.919 (inactive)
32 | CNC(=O)/C=C(\C)OP(=O)(OC)OC | 0.927 (inactive)
33 | O=C(Nc1ccccc1-c1ccc(Cl)cc1)c1cccnc1Cl | 1.05 (inactive)
34 | COC(=O)NC(=S)Nc1ccccc1NC(=S)NC(=O)OC | 0.99 (inactive)
35 | Clc1ccc(C(c2ccc(Cl)cc2)C(Cl)(Cl)Cl)cc1 | 0.832 (inactive)
36 | O=C1C2(Cl)C3(Cl)C4(Cl)C(Cl)(Cl)C5(Cl)C3(Cl)C1(Cl)C5(Cl)C24Cl (stereo not given) | 0.82 (inactive)
37 | C#CCOc1ccc(CCNC(=O)C(OCC#C)c2ccc(Cl)cc2)cc1OC (stereo not given) | 0.982 (inactive)
38 | CCc1cc(C)cc(CC)c1-c1c(OC(=O)C(C)(C)C)n2n(c1=O)CCOCC2 | 0.925 (inactive)
39 | CCc1cccc(C)c1N(C(=O)CCl)[C@@H](C)COC | 0.929 (inactive)
40 | Nc1c(Cl)c(F)nc(OCC(=O)O)c1Cl | 0.976 (inactive)
